Measurements reported in PubChem BioAssay.
A number with no mark means an inactive call. This is one part of the list. Calls of active or inactive are those of the source.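 The calls were made as follows, unless noted: active = mean inhibition across replicates above the hit cutoff set by the earlier primary screen (cut at about 15% in these data); inactive = the rest.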

Experiments:
[1] = molecular target: Platelet-activating factor acetylhydrolase (Homo sapiens) (UniProt Q13093); assay: inhibition of plasma PAF acetylhydrolase – biochemical, fluorescence polarization, human, confirmation (AID 463230;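 active = mean inhibition of the triplicate above the hit cutoff set for the earlier primary screen, cut at about 25% in these data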;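 also: 0% = enzyme with DMSO and 100% = wells lacking pPAFAH enzyme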); conditions: recombinant pPAFAH, FP-Rh probe fluorescence polarization; at 3.39 µM; hits give high values
[2] = molecular target: Serine protease HTRA1 (Homo sapiens) (UniProt Q92743); assay: confirming inhibition of human HTRA1 – biochemical, fluorescence polarization, confirmation (AID 540248;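 active = mean inhibition over three repeats above a set limit taken from the earlier primary screen, cut at about 37% in these data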;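 also: 0% = HTRA1 with DMSO and 100% = wells lacking HTRA1; inhibitors block probe binding so polarization drops and inhibition rises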); conditions: recombinant HTRA1, FP-rhodamine activity-based probe, at 5.96 µM, hits give high values
[3] = molecular target: (Lyso)-N-acylphosphatidylethanolamine lipase (Mus musculus) (UniProt Q8VD66); assay: mouse ABHD4 hydrolase blockers, triplicate – biochemical, fluorescence polarization, confirmation (AID 720658;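 active = mean inhibition across replicates above the hit cutoff set in the primary screen, cut at about 30% in these data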;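 also: 0% = wild-type ABHD4 with DMSO and 100% = catalytically dead S159A mutant with DMSO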); conditions: purified mABHD4, FP-Rh probe fluorescence polarization; at 8.92 µM; hits give high values
[4] = molecular target: Protein-arginine deiminase type-4 (Homo sapiens) (UniProt Q9UM07); assay: protein arginine deiminase 4 blockade, retest – biochemical, fluorescence polarization, confirmation (AID 488796); conditions: recombinant PAD4, RCA probe fluorescence polarization; at 6.36 µM; hits give high values;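 also: inhibitors block active-site labeling by the probe so polarization falls; 0% = PAD4 with probe and DMSO and 100% = probe without PAD4 enzyme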
[5] = reduced OD of T4-infected AddAB+ E. coli – absorbance, E. coli V3065, T4 phage, triplicate, AddAB inhibitor project, confirmation (AID 488942;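 active = mean inhibition above a set limit taken from the earlier primary screen, cut at about 13% in these data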;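 also: higher means less bacterial growth since AddAB block lets phage replicate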); conditions: E. coli V3065 expressing H. pylori AddAB, at 11.9 µM, hits give high values, T4 phage with gene 2 nonsense mutations
[6] = reduced OD of phage-infected RecBCD+ V66 E. coli – absorbance, mutant T4 phage, counter-screen for AddAB inhibitor project (AID 488955;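 active = mean inhibition above the mean of solvent-only control wells plus 3 SD, cut at about 4% in these data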;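 also: optical density read after an 18 h incubation at 37 °C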); conditions: OD growth, at 11.9 µM, hits give high values
[7] = bacterial growth inhibitors – absorbance, counter-screen for AddAB inhibitor project, confirmation (AID 488956; in the data active = inhibition above about 25%); conditions: bacterial viability, absorbance (AddAB counterscreen); at 11.9 µM; hits give high values
[8] = system: DAF-12 nuclear receptor (Heterodera glycines), GAL4-LBD fusion; assay: hgDAF-12 GAL4 fusion reporter activation, retest – cell-based, luminescence, HEK293, GAL4-LBD fusion, confirmation (AID 743050;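 active = mean activation over triplicate wells above the hit cutoff derived from the earlier primary screen, cut at about 11% in these data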;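 also: 0% = DMSO low control and 100% = 2 mM sodium butyrate high control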); conditions: HEK293 GAL4-hgDAF12 luciferase reporter, agonist mode; at 6.8 µM; hits give high values; percent of butyrate response
[9] = molecular target: Oxysterols receptor LXR-beta (Homo sapiens) (UniProt P55055); assay: nonspecific reporter activation via LXR – cell-based, luminescence, HEK293, H. glycines campaign, counter-screen for hgDAF-12 agonist project, confirmation (AID 743051;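 active = mean activation of the triplicate above a set limit carried over from the primary screen, none filed active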); conditions: HEK293 Gal4-LXR luciferase reporter, 24 h; at 6.8 µM; hits give high values
[10] = system: transactivating tegument protein VP16 (Human herpesvirus 1); assay: compounds suppressing VP16-driven luciferase signal – cell-based, luminescence, single concentration, counter-screen for SRC2 inhibitor project (AID 652007; in the data active = inhibition above about 36%); conditions: cell-based VP16 transactivation luciferase reporter, at 8.9 µM, hits give high values
[11] = molecular target: Nuclear receptor coactivator 2 (Homo sapiens) (UniProt Q15596); assay: inhibition of GAL4-SRC2 driven luciferase expression – cell-based, luminescence, HEK293, triplicate, confirmation (AID 652008;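 active = mean inhibition above 46.5%, the solvent-only control mean plus 3 SD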;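 also: 0% = DMSO-treated cells and 100% = Gossypol at 36 µM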); conditions: HEK293 GAL4-SRC2 luciferase reporter, at 8.9 µM, hits give high values
[12] = BSA probe fluorescence interference – biochemical, TAMRA-labeled BSA, counter-screen for TCR-CD3 interaction inhibitor project (AID 652035; in the data active = inhibition above about 23%;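 also: 0% = buffer low control and 100% = reference high control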); conditions: TAMRA-labeled BSA probe fluorescence counterscreen; at 9.4 µM; hits give high values
[13] = system: T-cell receptor (TCR)-CD3 interaction, human; assay: blockers of TCR binding to CD3 – biochemical, fluorescence, TAMRA-labeled TCR probe, confirmation (AID 652036; in the data active = inhibition above about 19%); conditions: TAMRA-labeled TCR probe fluorescence binding assay; at 9.4 µM; hits give high values

Chain of Protein-arginine deiminase type-4 (Homo sapiens) (Q9UM07 whole entry, looked up): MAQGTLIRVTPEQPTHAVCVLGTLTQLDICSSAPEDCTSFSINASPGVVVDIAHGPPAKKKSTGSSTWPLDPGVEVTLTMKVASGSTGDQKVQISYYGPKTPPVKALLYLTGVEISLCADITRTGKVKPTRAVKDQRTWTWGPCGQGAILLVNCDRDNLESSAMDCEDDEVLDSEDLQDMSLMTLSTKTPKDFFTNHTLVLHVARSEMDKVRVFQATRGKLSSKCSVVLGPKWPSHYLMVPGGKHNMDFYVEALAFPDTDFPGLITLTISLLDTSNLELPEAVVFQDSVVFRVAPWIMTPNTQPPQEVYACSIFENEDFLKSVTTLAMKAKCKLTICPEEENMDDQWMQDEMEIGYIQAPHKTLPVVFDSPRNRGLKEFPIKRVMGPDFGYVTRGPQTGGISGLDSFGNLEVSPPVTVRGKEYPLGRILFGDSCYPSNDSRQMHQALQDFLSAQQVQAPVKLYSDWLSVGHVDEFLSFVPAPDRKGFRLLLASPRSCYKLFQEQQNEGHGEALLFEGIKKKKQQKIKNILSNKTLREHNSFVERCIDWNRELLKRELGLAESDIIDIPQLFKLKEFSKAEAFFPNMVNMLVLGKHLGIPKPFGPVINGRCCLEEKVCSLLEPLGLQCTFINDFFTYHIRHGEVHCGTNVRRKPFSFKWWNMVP
Chain of (Lyso)-N-acylphosphatidylethanolamine lipase (Mus musculus) (Q8VD66 whole entry, looked up): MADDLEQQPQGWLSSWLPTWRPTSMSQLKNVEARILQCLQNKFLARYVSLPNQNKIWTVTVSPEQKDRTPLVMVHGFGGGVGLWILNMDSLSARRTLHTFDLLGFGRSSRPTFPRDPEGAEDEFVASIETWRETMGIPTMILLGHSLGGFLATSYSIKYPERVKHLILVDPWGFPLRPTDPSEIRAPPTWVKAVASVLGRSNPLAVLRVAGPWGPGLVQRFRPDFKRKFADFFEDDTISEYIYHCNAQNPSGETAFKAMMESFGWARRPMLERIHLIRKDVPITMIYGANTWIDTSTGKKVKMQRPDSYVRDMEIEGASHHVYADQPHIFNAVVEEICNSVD
Chain of Platelet-activating factor acetylhydrolase (Homo sapiens) (Q13093 whole entry, looked up): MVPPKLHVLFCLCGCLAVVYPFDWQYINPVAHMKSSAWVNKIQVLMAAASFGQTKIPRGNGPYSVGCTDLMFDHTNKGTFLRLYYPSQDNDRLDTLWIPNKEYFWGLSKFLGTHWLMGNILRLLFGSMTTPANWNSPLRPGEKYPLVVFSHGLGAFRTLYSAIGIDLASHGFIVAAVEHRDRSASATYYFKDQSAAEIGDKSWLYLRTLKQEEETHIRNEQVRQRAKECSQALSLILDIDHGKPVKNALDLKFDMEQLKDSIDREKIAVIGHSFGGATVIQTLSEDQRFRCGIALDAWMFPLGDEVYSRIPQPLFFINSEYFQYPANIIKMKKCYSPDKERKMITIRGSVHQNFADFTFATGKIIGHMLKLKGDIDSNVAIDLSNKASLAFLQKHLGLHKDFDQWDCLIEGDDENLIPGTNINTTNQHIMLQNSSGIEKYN
Chain of Nuclear receptor coactivator 2 (Homo sapiens) (Q15596 whole entry, looked up, the tested form may be a part): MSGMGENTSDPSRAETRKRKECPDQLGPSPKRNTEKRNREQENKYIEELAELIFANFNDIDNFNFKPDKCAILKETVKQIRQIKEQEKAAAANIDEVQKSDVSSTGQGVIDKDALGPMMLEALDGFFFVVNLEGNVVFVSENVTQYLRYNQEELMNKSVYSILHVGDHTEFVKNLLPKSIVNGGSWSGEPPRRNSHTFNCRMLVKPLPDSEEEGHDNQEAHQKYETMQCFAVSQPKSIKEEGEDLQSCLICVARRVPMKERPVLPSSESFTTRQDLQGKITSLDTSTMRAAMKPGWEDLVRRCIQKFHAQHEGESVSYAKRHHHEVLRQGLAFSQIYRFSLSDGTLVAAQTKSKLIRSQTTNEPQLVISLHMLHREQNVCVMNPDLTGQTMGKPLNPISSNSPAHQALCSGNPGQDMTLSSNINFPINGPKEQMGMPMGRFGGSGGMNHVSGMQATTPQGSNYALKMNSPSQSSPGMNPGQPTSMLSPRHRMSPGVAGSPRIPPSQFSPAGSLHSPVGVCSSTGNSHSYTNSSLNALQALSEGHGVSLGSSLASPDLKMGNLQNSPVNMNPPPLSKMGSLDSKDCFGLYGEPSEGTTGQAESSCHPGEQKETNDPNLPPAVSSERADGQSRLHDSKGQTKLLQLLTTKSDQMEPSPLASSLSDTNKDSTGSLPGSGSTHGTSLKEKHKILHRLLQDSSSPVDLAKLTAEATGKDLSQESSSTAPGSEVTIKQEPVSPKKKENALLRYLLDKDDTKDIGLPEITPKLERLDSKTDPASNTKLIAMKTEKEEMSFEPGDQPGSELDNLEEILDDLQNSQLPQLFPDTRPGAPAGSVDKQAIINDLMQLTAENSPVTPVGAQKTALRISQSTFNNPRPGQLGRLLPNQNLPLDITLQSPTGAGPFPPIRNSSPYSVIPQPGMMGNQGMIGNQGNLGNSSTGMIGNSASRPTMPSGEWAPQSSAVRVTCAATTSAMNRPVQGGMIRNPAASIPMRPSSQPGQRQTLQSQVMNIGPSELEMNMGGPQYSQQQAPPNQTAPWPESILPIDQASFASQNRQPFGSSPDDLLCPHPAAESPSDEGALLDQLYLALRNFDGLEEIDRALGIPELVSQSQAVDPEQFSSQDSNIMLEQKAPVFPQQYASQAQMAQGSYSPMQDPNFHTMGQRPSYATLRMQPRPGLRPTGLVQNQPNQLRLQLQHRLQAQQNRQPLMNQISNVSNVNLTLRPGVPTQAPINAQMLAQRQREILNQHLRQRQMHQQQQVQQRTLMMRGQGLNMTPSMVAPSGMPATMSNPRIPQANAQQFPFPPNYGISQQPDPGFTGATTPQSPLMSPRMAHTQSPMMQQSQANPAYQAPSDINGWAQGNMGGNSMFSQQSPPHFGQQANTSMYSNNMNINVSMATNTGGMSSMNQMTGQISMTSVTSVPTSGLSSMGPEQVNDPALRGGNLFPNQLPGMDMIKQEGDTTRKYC
Chain of Oxysterols receptor LXR-beta (Homo sapiens) (P55055 whole entry, looked up, the tested form may be a part): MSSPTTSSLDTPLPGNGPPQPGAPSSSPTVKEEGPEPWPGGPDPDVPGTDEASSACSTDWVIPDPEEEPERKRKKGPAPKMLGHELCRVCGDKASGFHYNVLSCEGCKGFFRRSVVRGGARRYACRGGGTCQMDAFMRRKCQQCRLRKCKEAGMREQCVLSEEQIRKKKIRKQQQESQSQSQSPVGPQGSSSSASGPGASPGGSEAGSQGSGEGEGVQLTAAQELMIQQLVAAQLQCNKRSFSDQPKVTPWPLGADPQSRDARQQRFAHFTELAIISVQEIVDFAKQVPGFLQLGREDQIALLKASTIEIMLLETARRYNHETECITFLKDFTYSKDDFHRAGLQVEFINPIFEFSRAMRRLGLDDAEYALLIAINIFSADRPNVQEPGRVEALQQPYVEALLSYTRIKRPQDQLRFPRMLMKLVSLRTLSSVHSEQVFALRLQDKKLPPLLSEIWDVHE

Cc1cc(/C=N/Nc2ccc([N+](=O)[O-])cn2)c(C)n1-c1cccc(C(=O)O)c1
inhibition [1]: 11.7% | inhibition [2]: 30.7% | inhibition [3]: 74.5% (active)

CCc1nnc(SCc2cccc(F)c2)nc1CC
inhibition [4]: -0.68%

O=C(OCC(=O)c1cccs1)c1ccc([N+](=O)[O-])o1
inhibition [5]: 73.1% (active) | inhibition [6]: 1.72% | inhibition [7]: 6.32%

CCC(=O)Nc1sc(C(=O)Nc2ccccc2)c(C)c1C(=O)OC
inhibition [1]: 4.86% | activation [8]: 9.78% | activation [9]: 0.28%

Cc1cc(O)ccc1-c1cnc2ccccc2n1
inhibition [4]: 29.1% (active)

Cc1nn(-c2ccccc2)c(C)c1NC(=O)COc1ccc(Cl)cc1Cl
inhibition [4]: 5.05% | inhibition [10]: -8.62% | inhibition [11]: 16.2%

CCOc1[nH]n(-c2ccc(Cl)cc2)c(=O)c1C=Nc1ccc(O)cc1
inhibition [4]: 6.04% | inhibition [3]: -0.05%

CCCCNC(=O)C1(c2ccc(OC)cc2)CCOCC1
inhibition [4]: 8.6%

COc1ccc(C2NC(=S)NC3=C2CCc2ccccc23)cc1OC (stereo unspecified)
inhibition [4]: 22.5% (active)

CCOC(=O)N1CCC(c2cc(=O)n(-c3ccccc3)[nH]2)CC1
inhibition [4]: -0.34%

Cc1cc2c(cc1C)N(C(=O)CN1C(=O)c3ccccc3C1=O)C(C)(C)c1ssc(=S)c1-2
inhibition [4]: 33.7% (active)

CNC(=S)NNC(=O)c1oc2nc(-c3ccccc3)cc(-c3ccco3)c2c1N
inhibition [4]: 2% | inhibition [2]: 11.5% | inhibition [12]: -11.2% | inhibition [13]: 30.5% (active) | inhibition [3]: 17.5%

Cc1ccn2cc(-c3nonc3C)cc2c1
inhibition [4]: 6.98%
